# Source: PubChem BioAssay (National Center for Advancing Translational Sciences (NCATS))
# Shiga toxin inh: inhibitors of Shiga toxin in Vero cells; Vero cells, Shiga toxin protein synthesis inhibition reporter; inhibition, % at 38.7 µM; 290,000 tested, 9.2% active; in the data active means inhibition mostly above about 28%, no sharp cut-off; inactive means mostly below about 43%; further: 0% is about no effect
# SARS PLpro yeast: blocks SARS-CoV papain-like protease in a yeast assay; S. cerevisiae expressing SARS-CoV PLpro, growth rescue; AID 485353; 330,000 tested, 0.19% active; Potency, µM (highest dose often 32.9 µM), inactives show at the highest dose activity, positive = growth rescue, actives largely listed as activators; calls by dose curve; further: potency means the concentration at half of the fitted maximal effect; 0% is about no effect; nearly all actives have a fitted effect of over 55% in size
# Pf growth 96h: P. falciparum growth inhibition at 96 hour, primary screen for plastid delayed-death inhibitors | P. falciparum luciferase reporter growth, 96 h | Potency, µM (series often up to 28.7 µM), without a hit: at the highest dose activity change, negative = inhibition, hits mostly inhibitors | 320,000 tested, 6.9% active; further: potency means the concentration at half of the fitted maximal effect; on the % scale 0 is the no-effect control and ±100 the full control effect
#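 Erythrocytes infected with luciferase-expressing P. falciparum were dispensed at 2% hematocrit and 0.05% parasitemia (final), then incubated with compounds 96 hours at 37 C in 5% CO2. Luminescence after detection reagent addition reported growth.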
# Cycloheximide cs: counter-screen hit for Shiga toxin inhibitors, cycloheximide; cell reporter, cycloheximide protein synthesis inhibition counterscreen; max response, %; 300,000 tested, 12% active; AID 2314; in the data active means max response mostly above about 13%, no sharp cut-off; inactive means mostly below about 14%; further: read at 38.3 µM for the half of the compounds with a filed dose; 0% is about no effect
# Pf growth 48h: P. falciparum growth inhibition at 48 hours (one generation) | AID 504832 | 310,000 tested, 5.9% active | P. falciparum luciferase growth in erythrocytes, 48 h | Potency, µM (top dose mostly 28.7 µM), without a hit: at the highest dose activity change, negative = inhibition, actives largely listed as inhibitors; further: potency means the concentration at half of the fitted maximal effect; on the % scale 0 is the no-effect control and ±100 the full control effect
#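 Firefly luciferase activity from engineered P. falciparum reports growth; inhibitors lower the luminescent signal. Cultures contained 2% hematocrit erythrocytes at 0.1% final parasitemia.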
# NS1 function inh: blocks influenza NS1 protein function. Potency, µM (titrated, usually from 46.1 µM), without a hit: at the highest dose activity, positive = more growth. 270,000 tested, 0.4% active; calls by dose curve; further: potency means the concentration at half of the fitted maximal effect; actives are rising curves; nearly all actives have a fitted effect of over 50% in size
#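 Growth recovery, yeast-based: influenza A NS1 expressed in S. cerevisiae causes slow growth, and suppressors are detected by OD600. The parent strain without NS1 is used as positive control.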
# The depositor's hits bear a star; i = inactive; ? = inconclusive; / = no result given; [ ] = dose if it differs, or a comment. In the library only some 21% were active in any assay of this set; here they are far more common. Unless noted, the call rests on the fitted dose curve; in most records, active means well fitted inhibition curve with a large enough effect; inconclusive means small, poorly fitted or top-dose-only effect, or another doubt; inactive means no such curve, though single readings can be large or run the other way.
SMILES,Shiga toxin inh,SARS PLpro yeast,Pf growth 96h,Cycloheximide cs,Pf growth 48h,NS1 function inh
COCCOC(=O)C1=C(C)NC(SCC(=O)NC(C)(C)C)=C(C#N)C1c1ccco1 (stereo not drawn),-5.6,?,/,-2.0,?,1.4%
COc1ccc(-c2[nH]ncc2CN2CCC(N3CCSCC3)CC2)cc1F,-5.2,-0.4%,13.6%,9.6,44.9%,5.1%
CC(C)CC(=O)NC(c1ccccc1)c1c(O)ccc2ccccc12 (stereo not drawn),19.0,0.0%,?,4.2,?,21.5%
COc1ccc(C(CNC(=O)COc2ccccc2)N2CCCCC2)cc1 (stereo not drawn),/,10.8%,14.7µM*,/,?,/
CC(=O)c1c(C)[nH]c(C2=NNC(=NCc3ccccc3)SC2)c1C,22.8,-2.4%,-36.6%,14.7,?,/
O=c1c(CN2CCN(Cc3ccccc3)CC2)coc2ccc(Cl)cc12,27.8,-3.1%,42.1%,18.3,30.1%,-11.8%
COc1ccc(CC(=O)OCC(=O)NCCc2ccccc2)cc1OC,-10.0,11.2%,?,-3.4,-0.1%,-0.3%
CN(Cc1ccccc1)C(=O)CSc1n[nH]c(N)n1,-13.7,1.9%,-3.0%,-2.3,1.3%,5.0%
Cc1cc(NC(=O)CSc2nnnn2C2CCCC2)no1,-8.0,3.5%,7.38µM*,-1.2,14.9%,4.4%
COc1cccc(C(=O)NCC(c2ccco2)N2CCOCC2)c1 (stereo not drawn),/,1.4%,-0.7%,/,-5.4%,/
COc1ccc(C(CCN2CCOCC2)c2c(OC)cc(OC)c3c(-c4ccccc4)cc(=O)oc23)cc1 (stereo not drawn),-4.8,1.8%,/,1.4,/,/
CC(C)(C)OC(=O)N1CCC[C@H]1c1nnc(SCC(=O)Nc2ccc(Br)cc2)o1,-14.9,1.0%,2.2%,-2.9,-3.0%,-3.2%
COc1cccc(-c2noc(CCC(=O)NCC3CCCO3)n2)c1 (stereo not drawn),26.6,1.4%,35.6%,16.1,68.6%,/
CC(=O)c1sc(N/N=C\c2ccccc2O)nc1C,40.2,0.4%,269.1%,30.2*,-1.5%,-2.9%
Cn1c(=O)c2ncn(CC(=O)Nc3cc(C(F)(F)F)ccc3N3CCOCC3)c2n(C)c1=O,-15.8,-2.1%,?,-1.3,?,?
Cc1c(-c2ccc(Cl)cc2)oc(=O)c2c(N)n(-c3ccccc3)nc12,17.2,-1.1%,-6.3%,24.5*,20.1%,4.8%
COc1ccc2cc(-c3nc4ccccc4n3C)c(=O)oc2c1,67.4*,-4.9%,?,40.8*,277.1%,13.0%
COc1cc(C(=O)N/N=C/c2ccc(OC(=O)c3cccc(C)c3)cc2)ccc1O,2.8,-0.6%,?,11.1,?,15.5%
O=C(Cc1ccc(Cl)cc1)Nc1ccc(SC(F)F)cc1,13.2*,-24.7%,-95.2%,45.3*,-63.3%,-0.9%
COC(=O)c1ccc(COc2ccc(/C=C(\C#N)c3nc4ccccc4[nH]3)cc2OC)o1,81.3*,25.8%,?,32.6*,1.31µM*,16.5%
O=C(Nc1cc(C(F)(F)F)ccc1N1CCOCC1)c1ccc2ccccc2n1,76.1,-5.2%,?,23.4*,84.2%,1.6%
O=C(Nc1ccc(F)cc1)c1ccc2nc[nH]c2c1,45.9*,0.6%,41.5%,29.8*,158.1%,/
O=C(COC(=O)c1ccccc1Cc1ccccc1)Nc1ccc(SC(F)F)cc1,128.9*,-11.6%,?,54.4*,?,-33.1%
O=C(NNC1OC(CO)C(O)C(O)C1O)c1cccnc1 (stereo not drawn),49.7*,-0.4%,?,18.7*,27.8%,12.0%
COc1ccc(CCN(C)C(=O)COC(=O)/C=C/c2ccc(C)o2)cc1OC,/,1.2%,?,/,0.0%,/
SMILES,Shiga toxin inh,SARS PLpro yeast,Pf growth 96h,Cycloheximide cs,Pf growth 48h,NS1 function inh
CCC(Oc1ccc(Br)cc1)C(=O)N1CCN(c2ncccn2)CC1 (stereo not drawn),-6.3,-4.2%,21.7%,0.7,-7.2%,-23.3%
c1ccc(C2=Nc3ccccc3NC(c3ccccc3)C2)cc1 (stereo not drawn),125.5*,-8.6%,32.4%,35.7*,29.3%,-49.5%
CC(=O)c1c(C)[nH]c(C(=O)OCC(=O)NCCCc2ccccc2)c1C,/,1.8%,9.28µM*,/,?,/
COc1ccc(Cn2c(SCC#N)nc3ccc(N4CCOCC4)cc3c2=O)cc1,123.5*,0.6%,0.5%,57.9*,-11.6%,/
CCOc1ccc(/C=C/C(=O)c2c(O)cc(C)oc2=O)cc1,56.7*,6.9%,36.1%,42.3*,31.4%,?
Cn1cccc1CC(=O)NNC(=O)Nc1ccccc1F,/,-1.1%[6.58 µM],-5.0%,/,6.0%,/
CCN1CCc2c(sc(NC(=O)c3ccc(S(=O)(=O)N(C)c4ccccc4)cc3)c2C(=O)NC)C1,-7.4,-1.8%,1.47µM*,-1.8,2.08µM*,14.1%
CN(CC(=O)O/N=C(\N)c1ccc(Br)cc1)S(=O)(=O)c1ccccc1,-4.8,-5.2%,15.1%,-2.7,4.2%,0.4%
CCOC(=O)C1=C(COC(=O)[C@@H]2CCCN2S(=O)(=O)c2ccc(C)cc2)NC(=O)NC1C (stereo partly drawn),9.8,-0.8%,19.6%,12.1*,14.4%,13.0%
COc1ccc2c(COC(=O)[C@@H]3CCCN3S(=O)(=O)c3ccc(Cl)cc3)cc(=O)oc2c1,/,-3.4%,7.6%,/,4.7%,/
c1ccc(Nc2nnc(-c3cccc4ccccc34)o2)cc1,54.1*,-1.2%,143.6%,35.6*,91.3%,3.1%
CC(C)n1c(SCC(=O)Nc2ccccc2)nc2c1c(=O)[nH]c(=O)n2C,-2.4,-0.3%,13.1µM*,-1.9,?,1.7%
CCC(CC)C(=O)Nc1ccc(C)cc1O,15.6,-0.5%,-4.3%,15.2,43.0%,6.8%
CC(Sc1ncn[nH]1)C(=O)NCc1ccccc1 (stereo not drawn),14.9,8.4%,-0.5%,-1.8,123.1%,17.1%
Cn1cc(C(=O)NC2CCCCCCC2)c(=O)c2cc(S(=O)(=O)N3CCCC3)ccc21,-12.0,8.0%,8.28µM*,-3.7,?,-6.0%
Nc1c(C(=O)Nc2ccccc2)sc2ncc([N+](=O)[O-])cc12,6.6,2.0%,32.3%,11.9,16.4%,4.1%
CN(C(=O)c1cccc(NC(=O)C2CCCN(C(=O)OC(C)(C)C)C2)c1)C1CCCC1 (stereo not drawn),/,-4.4%,/,/,/,/
COC(=O)/C(=C/c1cccc([N+](=O)[O-])c1)NC(=O)c1ccc(OC)cc1,76.1*,22.5%,21.4%,52.8*,8.3%,?
Clc1ccc(C[n+]2csc3ccccc32)cc1,42.6*,-35.5%,14.6%,18.7*,65.7%,3.7%
C=CCSc1n[nH]c(-c2ccc(OCCCC)cc2)n1,16.9*,-21.1%,/,41.3*,?,-93.7%
C[C@@H](CN1C2=NC[C@H](C)N2C[C@H]1Cc1ccc(O)cc1)NC(=O)CCC1CCCCC1,-11.4,0.6%,?,-3.5,-14.5%,-2.0%
O=C1NC(=O)C2(Cc3ccccc3N3CCCC32)C(=O)N1c1cccc(Cl)c1 (stereo not drawn),-6.0,-1.1%,2.33µM*,-0.3,-17.0%,-2.5%
O=C1C(Cc2ccccc2)Nc2ncnc(N3CCOCC3)c2N1Cc1ccc(Cl)cc1 (stereo not drawn),/,-4.3%,0.0%,/,9.28µM*,/
